In all, about 220,000 compounds went through this assay and about 2,000 (0.91%) were called active. Not shown: some 2% with an inconclusive outcome. Not all results are given here. Measured potencies and affinities stand elsewhere. A number with no mark means an inactive call. Cut-off read from the data, not from the text of the source: inconclusive = inhibition above about 80% without an active follow-up result; inactive = below that; test concentration not stated here.

A short description of this assay: M. tuberculosis H37Rv growth inhibitors, H37Rv strain (AID 1626).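 Note: bacteria incubated seven days before Alamar blue readout; 0% = bacteria only wells and 100% = bacteria with antibiotic wells.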 The following applies: active compounds read high, concentration not given here.
For the molecule `O=C(Cn1cnc2ccccc2c1=O)Nc1ccccc1N1CCOCC1`, the inhibition (commonly the change of the read-out against control, counted positive when it falls) was 2.06%.

In the case of `CN1CCN(c2ccccc2NC(=O)c2cc(Br)ccc2Cl)CC1`, the inhibition is 12.3%.

On to `COC(=O)C(Cc1ccccc1)NC(=S)NC(=O)c1ccccc1` (stereo not drawn), for which the inhibition is 3.22%.

Consider `CCOC(=O)c1c(C)[nH]c(C)c1C(=O)CSc1nnc(-c2cc(OC)c(OC)c(OC)c2)o1`, for which the inhibition was -2.95%.

Regarding `COc1cc(-c2nnc(SCC(=O)N3CCCC3)o2)cc(OC)c1OC`, the inhibition is -3.99%.

As for `COc1ccc(N2CCC(CNC(=O)Nc3cccc(OC)c3)C2)cc1` (stereo not drawn), the inhibition was 8.56%.

For `CCOCC(=O)Nc1ccc([N+](=O)[O-])cc1C`, the inhibition was 4.52%.

In the case of `COc1ccc(NC(=S)N2C3CCC2CC(NC(=O)NC24CC5CC(CC(C5)C2)C4)C3)c(OC)c1` (stereo not drawn), the inhibition was 40.3%.

Turning to `COc1ccc(CC2(CO)CCN(Cc3cc4ccccc4o3)CC2)cc1`, the inhibition is 5.84%.

`CC(Sc1ccccc1)C(=O)NN=C1CCCC1` (stereo not drawn): the inhibition was -0.55%.

Take `CC1CCc2nc(NC(=O)CN3CCN(Cc4ccc5c(c4)OCO5)CC3)sc2C1` (stereo not drawn): the inhibition is 64.4%.

As to `CC1CCc2nc(NC(=O)CN3CCOCC3)sc2C1` (stereo not drawn), the inhibition is 23.3%.

On to `CC1CCc2nc(NC(=O)CN3CCN(c4ccc(F)cc4)CC3)sc2C1` (stereo not drawn), for which the inhibition is 18.4%.

On to `COc1ccc(N2CCN(CC(=O)Nc3nnc(-c4ccccc4)s3)CC2)cc1`, for which the inhibition is 73.3%.

On to `O=C(O)c1ccccc1NC(=S)NC(=O)c1sc2ccccc2c1Cl`, for which the inhibition was -3.63%.

With `CCOC(=O)C(C)Sc1nc(=O)n2ccccc2n1` (stereo not drawn), the inhibition is -0.38%.

Regarding `Clc1cccc(Cl)c1CSc1nnc(CN2CCOCC2)n1-c1ccccc1`, the inhibition was -7.41%.

For the molecule `O=C(O)CCC(=O)Nc1ccc(Br)cc1C(=O)c1ccc(Cl)cc1`, the inhibition was -5.88%.

As for `COc1ccccc1COCC(O)CN(Cc1ccco1)Cc1ccccc1O` (stereo not drawn), the inhibition was 11.4%.

On to `COc1ccc(/C=C/C(=O)C(C)(C)C)cc1OC`, for which the inhibition was 7.04%.

Regarding `COc1ccc(/C=C/C(=O)O)cc1OC`, the inhibition was -4.92%.

As to `CCOC(=O)c1cc(-c2ccccc2)sc1NC(=O)C(C)OC(=O)c1ccncc1` (stereo not drawn), the inhibition was 0.66%.

Take `C=CCSc1nc(C)cc(C(=O)OCC)c1C#N`: the inhibition was -3.16%.

For `COc1ccccc1C(=O)O/N=C(\c1ccccc1)c1ccncc1`, the inhibition was 3.28%.

As to `CCOC(=O)N/N=C/C=C/c1ccccc1`, the inhibition was -6.43%.

`CCOc1cccc(/C=C/C(=O)O)c1`: the inhibition is 4.51%.

For `Oc1csc(Cc2nc(-c3ccc(Br)cc3)cs2)n1`, the inhibition is 38.3%.

As to `O=C(NCc1cccnc1)c1c(O)c2cccc3c2n(c1=O)CCC3`, the inhibition was -3.06%.

For `Cc1cccc(NC(=O)c2c(O)c3cccc4c3n(c2=O)CCC4)n1`, the inhibition was -9.1%.

For `CCCCNC(=O)c1c(O)c2cccc3c2n(c1=O)CCC3`, the inhibition was 3.46%.

For the molecule `CCNCCNC(=O)c1c(O)c2cccc3c2n(c1=O)CCC3`, the inhibition is 1.67%.

For the molecule `O=C(Nc1ccccn1)c1c(O)c2cccc3c2n(c1=O)CCC3`, the inhibition is -3.22%.

Take `CNC(=O)c1c(O)c2cccc3c2n(c1=O)CC3`: the inhibition is -2%.

Take `COc1ccc(-n2cnnc2SCC(=O)Nc2cccnc2Cl)cc1`: the inhibition was 2.1%.

For `O=C(Nc1nccs1)c1ccc(Cl)c(S(=O)(=O)N2CCOCC2)c1`, the inhibition was -20.2%.

With `CC1C(c2ccccc2)=NNc2nc3c(c(=O)n(C)c(=O)n3C)n21` (stereo not drawn), the inhibition is -9.85%.

As for `Cc1cccc2c1CC(C)(C)N=C2C1=C(O)CC(C)(C)CC1=O`, the inhibition was 2.19%.

On to `CC(=O)Nc1ccc(NC(=O)CCc2nc3ccccc3c(=O)[nH]2)cc1`, for which the inhibition is 2.86%.

As to `COc1ccc(/C=C/C(=O)c2c(O)n(CCC3=CCCCC3)c(=O)[nH]c2=O)cc1OC`, the inhibition is 36.6%.

Consider `O=c1[nH]c(=O)n(CCc2ccccc2)c(O)c1C=NCc1ccc2c(c1)OCO2`, for which the inhibition is -3.13%.

As to `CCCCn1c(O)c(C(CC)=NCc2ccc3c(c2)OCO3)c(=O)[nH]c1=O`, the inhibition is -0.92%.

Take `Cc1cc(C)c(C(=O)/C=C/c2ccc3c(c2)OCO3)c(=O)[nH]1`: the inhibition was -2.72%.

As for `O=C(/C=C/c1c[nH]c2ccccc12)c1c(O)n(CCc2ccccc2)c(=O)[nH]c1=O`, the inhibition is 22.5%.

As for `CCCCn1c(O)c(C(C)=NCc2ccc3c(c2)OCO3)c(=O)[nH]c1=O`, the inhibition was 10.3%.

As for `COc1cc(/C=C/C(=O)CC(=O)/C=C/c2ccc(O)c(OC)c2)ccc1O`, the inhibition was 7.76%.

As to `Cn1c(N)c(C(=O)/C=C/c2ccccc2)c(=O)[nH]c1=O`, the inhibition was -9.59%.

As for `COc1ccc(CN(C)CC(=O)Nc2sc3c(c2C#N)CCC3)cc1OC`, the inhibition is 3.36%.

In the case of `Cc1ccc(/C=N/NC(=O)CCCOc2ccc(Cl)cc2Cl)cc1[N+](=O)[O-]`, the inhibition is -5.05%.

For the origin of these results see PubChem BioAssay AID1626 (SRMLSC, 2009).
